Among the test systems are SR leukemia; RPMI-8226 leukemia; OVCAR-8 ovarian; OVCAR-5 ovarian; OVCAR-4 ovarian; SK-OV-3 ovarian; IGROV1 ovarian; HS 578T breast; NCI/ADR-RES ovarian; OVCAR-3 ovarian.
Common to all, as to experiment: NCI-60 one-dose screen, 48 h (100 = growth as untreated, 0 = no growth, -100 = all killed)
Holding throughout (settings): 10 µM unless noted

“And” between values parts separate entries of the source, which are not always exact repeats. Identical values can stand only once. The panel holds about 83,000 compounds, 20% with a hit somewhere; the sample as a whole holds those more often.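 Assay: single dose, 48 h. Readout: percent growth (0 = no net growth; negative = cell death). Active: <10.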 The source made the active and inactive calls.

Data on 11 compounds can be found in PubChem BioAssay (NCI).

`COc1cccc(NC(=O)c2sc3nc(C)c(C(O)c4ccccc4)cc3c2N)c1` (centres undefined): the growth in the assay with SR leukemia is 6.69% (active); with RPMI-8226 leukemia it was 13.8% (inactive); with OVCAR-8 ovarian, 8.45% (active); in the assay on OVCAR-5 ovarian, 47.5% (inactive); in the assay with OVCAR-4 ovarian, 70.3% (inactive); in the assay with SK-OV-3 ovarian, 12.5% (inactive). Moreover, the values for the growth in the assay on IGROV1 ovarian, with HS 578T breast and in the assay on NCI/ADR-RES ovarian were 25.7% (inactive), 14.6% (inactive) and 7.31% (active), respectively.
For `O=C1C(N2CCOCC2)=C(I)C(=O)c2ncccc21`, the growth in the assay on SR leukemia is 19.2% (inactive); in the assay with RPMI-8226 leukemia, 91.2% (inactive); in the assay with OVCAR-8 ovarian, 69.5% (inactive); in the assay with OVCAR-5 ovarian, 97.8% (inactive); in the assay on OVCAR-4 ovarian it was 59% (inactive); in the assay on SK-OV-3 ovarian, 79.3% (inactive). Also, the growth was 54.5% (inactive) in the assay with IGROV1 ovarian, 65.1% (inactive) in the assay with HS 578T breast and 75.4% (inactive) in the assay on NCI/ADR-RES ovarian.
`O=c1oc2c(Br)cc(Br)cc2cc1-c1cc(-c2ccc(-c3cc(-c4cc5cc(Br)cc(Br)c5oc4=O)nc(-c4cc5cc(Br)cc(Br)c5oc4=O)c3)cc2)cc(-c2cc3cc(Br)cc(Br)c3oc2=O)n1`: the growth with SR leukemia is 92.5% (inactive); in the assay with RPMI-8226 leukemia it was 102% (inactive); in the assay on OVCAR-8 ovarian, 108% (inactive); in the assay with OVCAR-5 ovarian, 109% (inactive); in the assay on OVCAR-4 ovarian, 113% (inactive); in the assay with SK-OV-3 ovarian, 101% (inactive). The growth with IGROV1 ovarian was 106% (inactive); in the assay on HS 578T breast, 90.7% (inactive); in the assay on NCI/ADR-RES ovarian, 98.1% (inactive).
Take `C#CCOc1cccc(Nc2ncc3ncn(C4CCN(C(=O)CCl)C4)c3n2)c1` (centres undefined): the growth in the assay on SR leukemia was -1.16% [6.25 µM] (active); in the assay on RPMI-8226 leukemia, 44.1% [6.25 µM] (inactive); in the assay on OVCAR-8 ovarian, 51.7% [6.25 µM] (inactive); with OVCAR-5 ovarian, 53.3% [6.25 µM] (inactive); with OVCAR-4 ovarian, 36.3% [6.25 µM] (inactive); with SK-OV-3 ovarian it was 73.4% [6.25 µM] (inactive). The growth in the assay on IGROV1 ovarian was 1% [6.25 µM] (active); with OVCAR-3 ovarian, -6.2% [6.25 µM] (active); in the assay on NCI/ADR-RES ovarian, 78% [6.25 µM] (inactive).
On to `C[N+]1=C(/C=C\C=C\c2ccccc2)C(C)(C)c2ccccc21`, for which the growth is -14.3% (active) in the assay with SR leukemia; -25.5% (active) in the assay on RPMI-8226 leukemia; 12.2% (inactive) in the assay with OVCAR-8 ovarian; 45.1% (inactive) in the assay with OVCAR-5 ovarian; 39.9% (inactive) in the assay with OVCAR-4 ovarian; 92.8% (inactive) in the assay with SK-OV-3 ovarian. Besides, the growth with IGROV1 ovarian is 19.9% (inactive); in the assay on OVCAR-3 ovarian, -4.63% (active); with NCI/ADR-RES ovarian it was 75.3% (inactive).
For the compound `Clc1ccc(CNc2ccc3nc(CCC4CCCCC4)[nH]c3c2)cc1`, the growth with SR leukemia is 26.2% (inactive); in the assay with RPMI-8226 leukemia, -6.18% (active); in the assay on OVCAR-8 ovarian, 65.3% (inactive); with OVCAR-5 ovarian, 53% (inactive); with OVCAR-4 ovarian it was 32.3% (inactive); with SK-OV-3 ovarian it was 78.9% (inactive). Further, the growth with IGROV1 ovarian was 45.9% (inactive); in the assay with HS 578T breast, 78.8% (inactive); in the assay on NCI/ADR-RES ovarian it was 54.7% (inactive).
For the compound `NC(=O)c1c(NC(=O)/C=C/c2cccs2)sc2c1CCC(=O)C2`, the growth is 11.2% (inactive) with SR leukemia; -9.58% (active) in the assay on RPMI-8226 leukemia; 20.2% (inactive) in the assay with OVCAR-8 ovarian; 79.3% (inactive) with OVCAR-5 ovarian; 14.2% (inactive) in the assay with OVCAR-4 ovarian; 94.7% (inactive) in the assay with SK-OV-3 ovarian. Besides, the growth in the assay with IGROV1 ovarian is 24.4% (inactive); with HS 578T breast, 26.7% (inactive); in the assay with NCI/ADR-RES ovarian, 52.4% (inactive).
Consider `COc1cc(OC)cc(-c2ccc(-c3ccc(C(=N)N)cn3)s2)c1`, for which the growth is 6.61% (active) in the assay on SR leukemia; -1.98% (active) with RPMI-8226 leukemia; 17.8% (inactive) with OVCAR-8 ovarian; 89.8% (inactive) with OVCAR-5 ovarian; 28.4% (inactive) in the assay with OVCAR-4 ovarian; 82.2% (inactive) in the assay with SK-OV-3 ovarian. Further, the figures for the growth in the assay on IGROV1 ovarian, in the assay on OVCAR-3 ovarian and in the assay with NCI/ADR-RES ovarian were 78.4% (inactive), 5.54% (active) and 95.4% (inactive), respectively.
`NS(=O)(=O)c1ccc(C(=O)N=Nc2c(O)[nH]c3c(F)cccc23)cc1`: the growth with SR leukemia was 103% (inactive); in the assay on RPMI-8226 leukemia, 106% (inactive); in the assay with OVCAR-8 ovarian, 96.7% (inactive); in the assay on OVCAR-5 ovarian, 99.8% (inactive); with OVCAR-4 ovarian it was 102% (inactive); in the assay with SK-OV-3 ovarian, 109% (inactive). Also, the values for the growth in the assay on IGROV1 ovarian, in the assay on OVCAR-3 ovarian and in the assay on NCI/ADR-RES ovarian were 99.5% (inactive), 117% (inactive) and 100% (inactive), respectively.
With `COc1cc(CO)cc2cc3ccccc3nc12`, the growth was 96% (inactive) in the assay with SR leukemia; 101% (inactive) in the assay with RPMI-8226 leukemia; 101% (inactive) with OVCAR-8 ovarian; 106% (inactive) in the assay on OVCAR-5 ovarian; 107% (inactive) in the assay on OVCAR-4 ovarian; 109% (inactive) in the assay with SK-OV-3 ovarian. For the same compound, the growth was 106% (inactive) in the assay on IGROV1 ovarian, 108% (inactive) in the assay with HS 578T breast and 111% (inactive) with NCI/ADR-RES ovarian.
As to `O=C1/C(=C/c2ccccc2[N+](=O)[O-])Cc2ccccc21`, the growth in the assay with SR leukemia was 3.7% (active) and 11.5% (inactive); in the assay on RPMI-8226 leukemia it was -5.97% (active) and 3.37% (active); in the assay on OVCAR-8 ovarian it was 0.344% (active) and 59.9% (inactive); in the assay with OVCAR-5 ovarian, -1.63% (active) and 12.7% (inactive); in the assay on OVCAR-4 ovarian, -36.5% (active) and -39.5% (active); in the assay with SK-OV-3 ovarian it was 70.4% (inactive) and 95.2% (inactive). Further, the growth is -10.6% (active) and 17.3% (inactive) in the assay on IGROV1 ovarian; 32.3% (inactive) and 71.2% (inactive) with HS 578T breast; -47.5% (active) with NCI/ADR-RES ovarian.
